# Records with an inconclusive call do not appear. A call without a number means that no potency is given here. Calls of active or inactive are those of the source. The call rests on the fitted dose curve; in most records, active means well fitted curve in the direction sought with a large enough effect; inconclusive means small, poorly fitted or top-dose-only effect, or another doubt; inactive means no such curve, though single readings can be large; an effect the other way counts as inactive or inconclusive.
# Experiments:
# [1] = HEK293 18hr Apoptosis Induction qHTS against the NCATS CANVASS Library (AID 1347357)
# Method in brief: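 HEK293 cells (500 per well, DMEM with 10% FBS) were treated with natural products, incubated 18 hours at 37 degrees C, then caspase-3/7 activity was read by Caspase-Glo luminescence after 15 min at room temperature.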
# [2] = HPAF-II 12hr Apoptosis Induction qHTS against the NCATS CANVASS Library (AID 1347358)
# Method in brief: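 Cells plated at 500 per well are dosed with compound and incubated 12 hours at 37 degrees C. Caspase-Glo 3/7 reagent is added and, after 15 min at room temperature, luminescence proportional to caspase activity is measured.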
# [3] = HEK293 24hr Apoptosis Induction qHTS against the NCATS CANVASS Library (AID 1347359)
# Method in brief: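 HEK293 cells, 500 per well, exposed to an 11-point compound series for 24 hours at 37 degrees C. Caspase 3/7 activity read by Caspase-Glo luminescence (DEVD substrate) after 15 min at room temperature.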
# [4] = HPAF-II 18hr Apoptosis Induction qHTS against the NCATS CANVASS Library (AID 1347360)
# Method in brief: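 HPAF-II cells (500/well, DMEM + 10% FBS) were exposed to compounds for 18 hours at 37 degrees C. Caspase-3/7 activity was then read by Caspase-Glo 3/7 luminescence after 15 min at room temperature.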
# [5] = HEK293 12hr Apoptosis Induction qHTS against the NCATS CANVASS Library (AID 1347361)
# Method in brief: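 Read-out: Caspase-Glo 3/7 luminescence (DEVD substrate), 15 min RT. Preceded by 12 h compound exposure of HEK293, 500 cells/well, 11-pt qHTS titration; doxorubicin titration as control.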
# [6] = target: Luciferin 4-monooxygenase (Photinus pyralis) (UniProt P08659); experiment: Firefly luciferase counterscreen qHTS: Assay Interference Panel against the NCATS CANVASS Library (AID 1347363)
# Chain of Luciferin 4-monooxygenase (Photinus pyralis) (P08659 whole entry, looked up): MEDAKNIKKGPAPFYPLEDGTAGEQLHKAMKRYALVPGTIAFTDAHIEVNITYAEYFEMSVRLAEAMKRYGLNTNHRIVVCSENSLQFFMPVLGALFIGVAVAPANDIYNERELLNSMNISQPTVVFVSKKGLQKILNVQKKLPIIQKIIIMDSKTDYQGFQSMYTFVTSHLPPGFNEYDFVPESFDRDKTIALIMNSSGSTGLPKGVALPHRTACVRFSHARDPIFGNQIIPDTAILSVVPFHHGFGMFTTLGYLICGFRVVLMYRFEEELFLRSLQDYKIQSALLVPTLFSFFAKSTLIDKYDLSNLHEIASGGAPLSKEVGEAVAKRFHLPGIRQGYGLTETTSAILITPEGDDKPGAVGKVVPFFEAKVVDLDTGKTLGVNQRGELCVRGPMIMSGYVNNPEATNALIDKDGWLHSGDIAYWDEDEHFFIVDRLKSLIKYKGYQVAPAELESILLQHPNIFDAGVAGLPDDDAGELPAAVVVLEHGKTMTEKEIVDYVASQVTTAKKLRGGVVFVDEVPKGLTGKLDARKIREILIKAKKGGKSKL
# Method in brief: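 Purified P. pyralis luciferase (0.04 ug/mL, 4x reagent) added to Tris-acetate buffer with 0.013 mM D-luciferin, 0.013 mM ATP and 13.3 mM Mg-acetate; compounds preincubated 15 min, then luminescence read after 5 min, RT.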
# [7] = KB-8-5-11 Cancer Cell Toxicity qHTS against the NCATS CANVASS Library (AID 1347364); further: nearly all actives have a fitted effect of over 75% in size
# Method in brief: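 Terse: KB-8-5-11, 500 cells/well, 72 hr, 37C/5% CO2, 11-pt titration, CellTiter-Glo readout; confirmatory runs ± 1uM tariquidar in medium.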
# [8] = SDT Cancer Cell Toxicity qHTS against the NCATS CANVASS Library (AID 1347365); further: nearly all actives have a fitted effect of over 60% in size; further: potency means the concentration at half of the fitted maximal effect
# Method in brief: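 Cytotoxicity is measured from cellular ATP: compounds in an 11-point concentration series are pinned onto SDT cells, incubated 72 hr at 37C, then CellTiterGlo is added and luminescence read.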
# [9] = KB-3-1 Cancer Cell Toxicity qHTS against the NCATS CANVASS Library (AID 1347366); settings: KB-3-1 viability, CellTiter-Glo luminescence, 72 h; at 46.1 µM (top of the series); further: nearly all actives have a fitted effect of over 75% in size
# Method in brief: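 KB-3-1 cells (500 cells/well) in DMEM + 10% FBS were treated with compounds for 72 hr at 37C, 5% CO2. Viability was read as CellTiter-Glo luminescence after 10 minutes at room temperature.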
# [10] = qHTS for ATAD5 Agonist screened against the NCATS CANVASS Library (AID 1347367);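 further: luciferase reporter driven by ATAD5 which rises upon DNA damage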
# Method in brief: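 HEK293T cells stably carrying an ATAD5-controlled luciferase reporter (2000 cells/well) attached for 5 hr, then received compounds in an 11-point series for 16hr at 37C. Luminescence was read after a 30 min room-temperature reagent step.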
# [11] = G06 Cancer Cell Toxicity qHTS against the NCATS CANVASS Library (AID 1347368); further: nearly all actives have a fitted effect of over 60% in size; further: potency means the concentration at half of the fitted maximal effect
# Method in brief: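 Cells were plated at 500 per well, then compounds were added over an 11-point range. After 72 hr at 37C, CellTiterGlo was added and luminescence measured as ATP content.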
# [12] = qHTS for ATAD5 Antagonist screened against the NCATS CANVASS Library (AID 1347370);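 further: HEK293T cells carrying an ATAD5 luciferase reporter co-treated with 10 µM 5-fluorouridine; nearly all actives have a fitted effect of over 65% in size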
# Method in brief: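 Compounds (11-point) co-dosed with 10 µM 5-FUrd for 16 h at 37 °C onto HEK293T-ATAD5 luciferase reporter cells. Viability measured by CellTiter-Fluor fluorescence, then ATAD5 reporter signal by luminescence.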
# [13] = J3T Cancer Cell Toxicity qHTS against the NCATS CANVASS Library (AID 1347371); settings: outcome: dose series up to 46.1 µM
# Method in brief: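 Luminescence from CellTiterGlo, reporting cellular ATP, serves as the viability measure after 72 hr compound treatment of J3T canine glioma cells seeded at 500 cells/well.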
# [14] = target: Nuclear receptor subfamily 1 group I member 3 (Homo sapiens) (UniProt Q14994); experiment: qHTS for Constitutive Androstane Receptor (CAR) Antagonist screened against the NCATS CANVASS Library (AID 1347372);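 further: cells stimulated with 50 nM CITCO agonist so inhibition reflects antagonism; luciferase from CYP2B6 promoter reporter driven by hCAR in HepG2 cells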
# Chain of Nuclear receptor subfamily 1 group I member 3 (Homo sapiens) (Q14994 whole entry, looked up): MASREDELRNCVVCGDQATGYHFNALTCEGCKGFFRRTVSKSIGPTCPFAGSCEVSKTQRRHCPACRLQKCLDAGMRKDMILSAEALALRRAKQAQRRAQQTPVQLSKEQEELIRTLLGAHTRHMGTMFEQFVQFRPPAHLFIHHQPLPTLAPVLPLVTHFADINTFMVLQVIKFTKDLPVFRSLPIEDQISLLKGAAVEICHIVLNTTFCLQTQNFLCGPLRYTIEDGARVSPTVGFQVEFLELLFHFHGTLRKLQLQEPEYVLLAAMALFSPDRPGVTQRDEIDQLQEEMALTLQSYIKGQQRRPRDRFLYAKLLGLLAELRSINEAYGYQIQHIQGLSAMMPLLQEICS
# Method in brief: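 Luminescence readout (ONE-Glo, 30 min RT) of CYP2B6-2.2kb reporter in HepG2-hCAR cells after 24hr, 37C treatment with compound against 50 nM CITCO; CellTiter-Fluor viability read beforehand.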
# [15] = target: Nuclear receptor subfamily 1 group I member 3 (Homo sapiens) (UniProt Q14994); experiment: qHTS for Constitutive Androstane Receptor (CAR) Agonist screened against the NCATS CANVASS Library (AID 1347373);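 further: every well also contained 1.5 µM PK11195 alongside the test compound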
# Method in brief: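 Cells were plated and allowed to attach for 4hr, then dosed with compound in an 11-point series alongside 1.5uM PK11195. After 24hr at 37C, viability was measured fluorometrically and CAR-driven CYP2B6 reporter luminescence was recorded.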
# [16] = qHTS for Hypoxia signaling pathway (HIF-1) antagonists against the NCATS CANVASS Library (AID 1347374);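 further: HRE-bla ME-180 cells stimulated with cobalt chloride to stabilize HIF-1alpha; nearly all actives have a fitted effect of over 60% in size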
# Method in brief: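 Antagonism scored as loss of CoCl2-driven (60 uM stock added) HRE beta-lactamase signal, read by CCF4 FRET at 460/530 nm. Compounds were tested in an 11-point series on ME-180 reporter cells for 17 hrs at 37C, with parallel CellTiter-Glo cytotoxicity.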
# [17] = qHTS for Hypoxia signaling pathway (HIF-1) agonists against the NCATS CANVASS Library (AID 1347375)
# Method in brief: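 Cells plated and rested 5 h, compounds pinned in DMSO across 11 concentrations, incubated 17 h at 37C, loaded with CCF4-AM for 2 h, fluorescence read at 460 and 530 nm, then CellTiter-Glo luminescence measured for viability and normalization.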
# [18] = 10-beta competent E. coli microbial cell viability qHTS against the NCATS CANVASS Library (AID 1347376)
# Method in brief: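 Bacterial suspension diluted to 0.2 OD was dosed with compounds, 11-point series, then held overnight at 37C. BacTiter-Glo reagent was added, and after 20 min at room temperature ATP-dependent luminescence was measured.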
# [19] = DH5-alpha competent E. coli microbial cell viability qHTS against the NCATS CANVASS Library (AID 1347377); settings: outcome: dose series up to 46.1 µM
# Method in brief: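 Bacteria were dispensed at 0.2 OD, then compounds were pin-transferred. Plates were incubated overnight at 37C, after which BacTiter-Glo was added and luminescence measured 20 min later.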
# [20] = MCF7 Cancer Cell Toxicity qHTS against the NCATS CANVASS Library (AID 1347369); settings: MCF7 viability, ATP luminescence (CellTiter-Glo), 72 h; further: potency means the concentration at half of the fitted maximal effect
# Method in brief: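 MCF7, 500 cells/well; cpds 11-pt qHTS; 72 hr, 37C/5% CO2; CellTiterGlo ATP luminescence.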
Compound,outcome [1],outcome [2],outcome [3],outcome [4],outcome [5],outcome [6],outcome [7],Potency [8],outcome [9],outcome [10],Potency [11],outcome [12],outcome [13],outcome [14],outcome [15],outcome [16],outcome [17],outcome [18],outcome [19],Potency [20]
O=C(O)c1cc(O)c(O)c(O)c1,inactive,inactive,inactive,inactive,inactive,inactive,inactive,inactive,inactive,inactive,inactive,inactive,inactive,inactive,inactive,inactive,inactive,inactive,inactive,–
O=c1cc(-c2ccccc2)oc2c(O)c(O)ccc12,inactive,inactive,inactive,inactive,inactive,–,–,4.18 µM (active),–,–,9.35 µM (active),–,inactive,inactive,–,–,inactive,inactive,inactive,13.1 µM (active)

# From PubChem BioAssay (NCATS)
